“And” between values parts separate entries of the source, which are not always exact repeats. Equal values may be shown once. The source holds several records for some structures; these can differ, active in one and inactive in another. The source made the active and inactive calls. The calls were made as follows: active = hit-call score of the fitted dose curve at least 0.9, where 1 is the maximum; inactive = score below 0.9.
Assay: BSK_BT_PBMCCytotoxicity: PBMC Cytotoxicity Assessment in the BioMAP Diversity Plus: BT Assay (AID 2284225);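 also: PBMC viability measured by Alamar Blue dye reduction fluorescence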
Settings: primary human B cells with PBMC
How it was run: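 Viability by Alamar Blue reduction (6 h, ex/em 546/580 nm) after 90 h culture of SEB/TSST-1-activated PBMC (20 ng/mL each) given compound 1 h before activation. DMSO served as baseline for curve fitting.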
For OCCC(F)(F)C(F)(F)C(F)(F)C(F)(F)C(F)(F)C(F)(F)C(F)(F)C(F)(F)F, the AC50 was 43.4 µM (active) and 40.7 µM (active).
With FC(F)(I)C(F)(F)C(F)(F)C(F)(F)C(F)(F)C(F)(F)I the AC50 was 25.6 µM (active) [middle of 5 runs].
For C=C(C)C(=O)OCCC(F)(F)C(F)(F)C(F)(F)C(F)(F)C(F)(F)C(F)(F)F, the outcome was “inactive”.
With NCC(F)(F)C(F)(F)C(F)(F)C(F)(F)C(F)(F)C(F)(F)C(F)(F)F the outcome was “inactive”.
With OCCC(F)(F)C(F)(F)C(F)(F)C(F)(F)C(F)(F)C(F)(F)F the AC50 was 30 µM (active) and the outcome was “inactive”.
In the case of CCCCCCCCCCCCCC[N+](C)(C)C, the AC50 is reported as 11.5 µM (active).
For C[C@@H]1C[C@H]2[C@@H]3CCC4=CC(=O)C=C[C@]4(C)[C@@]3(F)[C@@H](O)C[C@]2(C)[C@@]1(O)C(=O)COP(=O)(O)O, the AC50 was 0.485 µM (active) and the outcome was “inactive”.

From PubChem BioAssay (EPA / NIEHS)
